Measured values as given in PubChem BioAssay AID1159580 (chemical genetic matrix, 2015).
“And” between values parts separate entries of the source, which are not always exact repeats. Identical values can stand only once. The campaign covered roughly 5,500 compounds. About 2,000 (36%) were called active. Not shown: some 18% with an inconclusive outcome. Cut-off read from the data, not from the text of the source: active = normalized growth mostly below about 0.91 (no sharp cut-off); inconclusive = no clear call, values can overlap the other calls; inactive = mostly above about 0.92. The list shows a part of the results.

Experiment: chemical genetic growth profiling, strain panel (AID 1159580);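 note: tested at 20 µM; growth read once vehicle control cultures reached saturation at 30 °C; 1 = growth at the plate median or of vehicle wells; lower values mean less growth of the strain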
Settings: S. cerevisiae deletion strains, growth OD

Measured: normalized growth

NC(=O)NC(=O)Cc1ccccc1
inactive: locus YAL013W, strain DEP1, active compounds read low 1.03 | locus YAL021C, strain ccr4, active compounds read low 0.999 | locus YAL026C, strain drs2, active compounds read low 0.976 | locus YAL030W, strain snc1, active compounds read low 0.995 | locus YBL061C, strain skt5, active compounds read low 0.975 | locus YBR009C, strain hhf1, active compounds read low 1.04 | locus YBR021W, strain FUR4, active compounds read low 1.02 | locus YBR023C, strain chs3, active compounds read low 0.974 | locus YBR171W, strain sec66, active compounds read low 0.992 | locus YBR229C, strain ROT2, active compounds read low 0.995 | locus YBR231C, strain swc5, active compounds read low 1.01 | locus YBR279W, strain paf1, active compounds read low 0.979 | locus YCL011C, strain gbp2, active compounds read low 0.961 | locus YCL016C, strain dcc1, active compounds read low 0.96 | locus YCL029C, strain bik1, active compounds read low 0.997 | locus YCL069W, strain vba3, active compounds read low 1.01 | locus YCR088W, strain abp1, active compounds read low 0.993 | locus YDL005C, strain med2, active compounds read low 0.98 | locus YDL035C, strain GPR1, active compounds read low 1.02 | locus YDL040C, strain nat1, active compounds read low 0.991 | locus YDL074C, strain BRE1, active compounds read low 1.16 | locus YDL101C, strain DUN1, active compounds read low 1 | locus YDL134C, strain PPH21, active compounds read low 1 | locus YDL185W, strain tfp1, active compounds read low 0.992 | locus YDL192W, strain arf1, active compounds read low 0.991 | locus YDR001C, strain nth1, active compounds read low 0.98 | locus YDR069C, strain doa4, active compounds read low 0.99 | locus YDR101C, strain arx1, active compounds read low 0.994 | locus YDR137W, strain rgp1, active compounds read low 0.979 | locus YDR150W, strain NUM1, active compounds read low 1.01 | locus YDR159W, strain sac3, active compounds read low 0.997 | locus YDR162C, strain NBP2, active compounds read low 1.04 | locus YDR195W, strain ref2 0.994 | locus YDR297W, strain sur2, active compounds read low 0.996 | locus YDR318W, strain mcm21, active compounds read low 0.993 | locus YDR334W, strain swr1, active compounds read low 0.978 | locus YDR335W, strain msn5, active compounds read low 0.964 | locus YDR388W, active compounds read low 0.995 | locus YDR392W, strain spt3, active compounds read low 0.916 | locus YDR502C, strain sam2, active compounds read low 1.01 | locus YEL003W, strain gim4, active compounds read low 0.998 | locus YEL037C, strain rad23, active compounds read low 0.983 | locus YEL061C, strain CIN8 (second series), active compounds read low 0.976 | locus YEL061C, strain CIN8, active compounds read low 1.03 | locus YER015W, strain faa2, active compounds read low 0.99 | locus YER016W, strain bim1, active compounds read low 0.96 | locus YER110C, active compounds read low 0.998 | locus YER111C, strain swi4, active compounds read low 0.981 | locus YER155C, strain BEM2 (second series), active compounds read low 1.04 | locus YER155C, strain BEM2, active compounds read low 1 | locus YER167W, strain BCK2, active compounds read low 1 | locus YFR010W, strain ubp6, active compounds read low 1.01 | locus YGL078C, strain dbp3, active compounds read low 1 | locus YGL086W, strain mad1, active compounds read low 0.995 | locus YGL167C, strain pmr1, active compounds read low 1 | locus YGL173C, strain kem1, active compounds read low 1.04 | locus YGL227W, strain vid30, active compounds read low 1 | locus YGL240W, strain doc1, active compounds read low 1.04 | locus YGL248W, strain PDE1, active compounds read low 1 | locus YGL253W, strain hxk2, active compounds read low 0.955 | locus YGR078C, strain PAC10, active compounds read low 1.01 | locus YGR135W, strain pre9, active compounds read low 0.993 | locus YGR229C, strain SMI1, active compounds read low 1.13 | locus YGR252W, strain gcn5, active compounds read low 1.14 | locus YHR013C, strain ard1, active compounds read low 0.964 | locus YHR027C, strain rpn1, active compounds read low 0.999 | locus YHR030C, strain SLT2, active compounds read low 1 and 0.964 | locus YHR079C, strain IRE1 (second series), active compounds read low 1 | locus YHR079C, strain IRE1, active compounds read low 0.978 | locus YHR094C, strain hxt1, active compounds read low 1 | locus YHR129C, strain ARP1, active compounds read low 1 | locus YHR142W, strain chs7, active compounds read low 0.931 | locus YHR200W, strain rpn10, active compounds read low 0.991 | locus YIL066C, strain RNR3, active compounds read low 1.01 | locus YIL073C, strain SPO22, active compounds read low 0.979 | locus YIL125W, strain kgd1, active compounds read low 1 | locus YIR030C, strain dcg1, active compounds read low 0.995 | locus YJL092W, strain hpr5, active compounds read low 0.977 | locus YJL095W, strain BCK1 (second series), active compounds read low 0.967 | locus YJL095W, strain BCK1, active compounds read low 1.04 and 0.989 | locus YJL115W, strain asf1, active compounds read low 0.957 | locus YJL129C, strain trk1, active compounds read low 0.955 | locus YJL134W, strain LCB3, active compounds read low 1.01 | locus YJL154C, strain vps35, active compounds read low 0.984 | locus YJL164C, strain tpk1, active compounds read low 0.998 | locus YJL166W, strain qcr8, active compounds read low 1 | locus YJL168C, strain set2, active compounds read low 0.997 | locus YJL187C, strain SWE1 (second series), active compounds read low 0.995 | locus YJL187C, strain SWE1, active compounds read low 0.994 | locus YJR043C, strain POL32, active compounds read low 1.03 | locus YJR066W, strain TOR1, active compounds read low 0.931
